Source: PubChem BioAssay (National Center for Advancing Translational Sciences (NCATS))
PLK1 PBD block: inhibitors of human PLK1 polo-box domain binding; AID 720504; Potency, µM, for inactives: max response, negative = inhibition, hits mostly inhibitors; P53350; Plk1 PBD binding of FITC phosphopeptide, fluorescence polarization; 360,000 compounds, 2.8% hits; also: series mostly up to about 57 µM; nearly all actives have a fitted effect of over 65% in size
12-LOX inh: ALOX12 (human) lipoxygenase inhibition | purified 12hLO, xylenol orange hydroperoxide absorbance | Potency, µM (titrated, usually from 108 µM), without a hit: top-dose activity change, negative = inhibition, actives largely listed as inhibitors | 580,000 compounds, 1.1% hits | P18054
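Purified human 12hLO at 150 nM in 25 mM Hepes, 0.01% Triton X-100, pH 7.0, preincubated 15 min at room temperature with compound. Reaction started with 40 uM arachidonic acid, 30 min at room temperature. Hydroperoxide measured by Fe-xylenol orange, 573/405 nm absorbance ratio.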
GCN5L2 inh: GCN5L2 (KAT2A) acetyltransferase inhibition; Q92830; GCN5L2 HAT assay, ThioGlo1 CoA-SH fluorescence; Potency, µM (doses to about 58.9 µM), inactives show top-dose activity change, negative = inhibition, actives largely listed as inhibitors; 390,000 compounds, 0.21% hits
Target sequence (Q92830 whole entry, looked up): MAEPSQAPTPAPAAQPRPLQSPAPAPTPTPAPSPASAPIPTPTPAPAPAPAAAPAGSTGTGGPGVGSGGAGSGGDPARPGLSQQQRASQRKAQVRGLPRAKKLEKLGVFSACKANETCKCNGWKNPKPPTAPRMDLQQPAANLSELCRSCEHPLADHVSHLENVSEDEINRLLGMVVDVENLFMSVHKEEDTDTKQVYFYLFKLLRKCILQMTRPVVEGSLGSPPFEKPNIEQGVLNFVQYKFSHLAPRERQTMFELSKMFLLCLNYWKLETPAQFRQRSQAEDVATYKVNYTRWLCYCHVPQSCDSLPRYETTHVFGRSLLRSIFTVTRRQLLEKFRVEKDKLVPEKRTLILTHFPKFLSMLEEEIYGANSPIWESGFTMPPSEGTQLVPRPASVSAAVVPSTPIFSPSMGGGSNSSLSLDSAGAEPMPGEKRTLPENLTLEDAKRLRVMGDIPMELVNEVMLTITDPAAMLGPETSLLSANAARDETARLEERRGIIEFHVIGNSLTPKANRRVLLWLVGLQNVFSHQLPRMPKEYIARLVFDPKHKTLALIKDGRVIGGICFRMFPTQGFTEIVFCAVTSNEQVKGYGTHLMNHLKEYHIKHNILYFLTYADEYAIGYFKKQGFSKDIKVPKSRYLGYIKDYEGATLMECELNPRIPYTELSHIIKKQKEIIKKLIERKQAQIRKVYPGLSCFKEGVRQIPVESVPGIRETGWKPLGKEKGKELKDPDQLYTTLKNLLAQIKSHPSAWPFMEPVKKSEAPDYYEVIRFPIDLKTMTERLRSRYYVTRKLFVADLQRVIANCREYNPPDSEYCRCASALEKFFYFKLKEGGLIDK
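Fluorescence readout, Ex340nm/Em540nm: ThioGlo1 (50uM final) reacts with free CoA thiol released as 20nM GCN5L2 acetylates H3(1-25) peptide (75uM) using acetyl-CoA (70uM). Compound and enzyme sat 15 min beforehand; 20 min room-temperature reaction.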
VDR inhibitor: vitamin D3 receptor (human) inhibition. P11473. VDR-SRC2-3 peptide fluorescence polarization, 2 h. Potency, µM, inactives show max response, negative = inhibition, most hits filed as inhibitors. 400,000 compounds, 0.93% hits. AID 504847
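Measured by FP: displacement of SRC2-3 coactivator peptide from VDR by library compounds, following a two-hour ambient incubation.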
Numbers without * were called inactive; i = inactive; ? = inconclusive; . = not tested or not shown. Only some compounds are listed: those with a hit (about 3% of all), similar ones and a draw of the others. Calls follow the shape of the dose curve; as a rule, active = well fitted curve in the direction sought with a large enough effect; inconclusive = small, poorly fitted or top-dose-only effect, or another doubt; inactive = no such curve, though single readings can be large; an effect the other way counts as inactive or inconclusive. % is scaled to controls: 0 for no effect and ±100 for the full control effect; potency is read from the fitted curve at half-maximal effect.

SMILES	PLK1 PBD block	12-LOX inh	GCN5L2 inh	VDR inhibitor
COc1cccc(Nc2nc(-c3sc(NC(=O)c4ccco4)nc3C)cs2)c1	?	6.3µM*	-1%	-2%
COc1ccc(N2CCN(C(=O)c3cccc(F)c3)CC2)c([N+](=O)[O-])c1	-12%	-12%	2%	-4%
COc1ccc(-c2nc(CSCC(=O)Nc3ccc(C#N)cc3)co2)cc1	.	-30%	.	.
CCC(C)NC(=O)CN(c1ccc(OC)cc1)S(=O)(=O)c1ccccc1 (stereo not given)	21µM*	-3%	1%	?
CN(Cc1cccnc1)c1nc2c(c(=O)[nH]1)CCN(Cc1cccc(F)c1F)CC2	.	45%	.	.
Cc1cc(C)c2c(=O)n(CC(=O)NCCCN3CCOCC3)sc2n1	1.5µM*	.	18µM*	?
CCCCCCCNC(=O)C1(CC2CC(c3cccc(Br)c3)=NO2)CCN(C(=O)CCCCCBr)CC1 (stereo not given)	-9%	40µM*	-9%	7%
O=C(NNC(=S)NC(=O)c1ccccc1Cl)c1cccc([N+](=O)[O-])c1	-13%	?	6%	-25%
CCOc1ccc(OCCOc2ccc(/C=C/C(=O)O)cc2OCC)cc1	-6%	-6%	-11%	-6%
CN(C)Cc1c(O)ccc2ccccc12	?	0%	-3%	-26%
Clc1ccc(CNC2CCN(Cc3ccccc3)CC2)cc1	-3%	8.9µM*	?	-20%
c1ccc(-c2nc(N3CCOCC3)cc(N3CCOCC3)n2)cc1	12%	0%	-13%	22%
COc1cc(NC(=O)Cn2cc(C#N)c3ccccc32)cc(OC)c1OC	.	29%	.	.
CCn1nc(C)cc1C(=O)N1CCCC(Nc2ccc(F)c(F)c2)C1 (stereo not given)	0%	4%	-4%	-13%
Cn1c(=O)c2ccccc2n2c(=S)[nH]nc12	-25%	?	-5%	-2%
Cc1ccccc1N/N=C/c1sc(=O)n(Cc2cccc(C(=O)O)c2)c1Cl	27µM*	?	-5%	?
COc1ccc(N2CC(O)=C(c3nc(-c4ccccc4)cs3)C2=N)cc1	13µM*	3%	8%	?
COC(=O)Cc1c(OC)ccc2cc(Br)ccc12	.	44%	.	.
O=c1[nH]nc(-c2ccco2)c2c1Nc1nnnn1C2c1cccc(F)c1 (stereo not given)	.	2%	.	.
O=C(NCC(=O)N1CCN(c2ccccc2O)CC1)c1ccc2c(c1)OCO2	-12%	32µM*	-23%	3%
O=[N+]([O-])c1ccc(N/N=C/c2cccc(O)c2O)cc1	27µM*	?	-20%	?
Cc1ccc2c(C)c(CCC(=O)Nc3ccccc3Cl)c(=O)oc2c1	.	9%	.	.
COc1cc(-c2nc3c4c5c(sc4ncn3n2)COC(C)(C)C5)ccc1O	.	-1%	.	.
O=C1CC2CCN(C(=O)c3ccccc3)CC2CCN1 (stereo not given)	.	50µM*	.	.
Nc1c(S(=O)(=O)O)cc(Nc2cccc3ccccc23)c2c1C(=O)c1ccccc1C2=O	.	?	13µM*	35µM*
SMILES	PLK1 PBD block	12-LOX inh	GCN5L2 inh	VDR inhibitor
CC(=O)Nc1ccc(-c2csc(Nc3ccccn3)n2)cc1	-3%	-20%	2%	16%
O=C(CSc1ncccn1)Nc1nc2ccccc2s1	.	1%	.	.
COc1ccc(NC(=S)NCCCN2CCCC2)cc1Cl	19µM*	-17%	-5%	-20%
COc1cc(/C=N/NC(=S)Nc2cccc(Cl)c2C)ccc1OCC(=O)N1CC(C)OC(C)C1 (stereo not given)	-2%	45µM*	-11%	-19%
Cc1cc(OCC(=O)Nc2ccccc2N2CCN(S(C)(=O)=O)CC2)ccc1Cl	.	18%	.	.
Cc1ccc(NC(=O)CSc2ncc(S(=O)(=O)c3ccc(C(C)C)cc3)c(=O)[nH]2)cc1C	.	45µM*	?	?
NC(=O)c1c(NC(=O)c2ccccc2Cl)sc2c1CCC2	1%	28µM*	-2%	-16%
CCOc1ccc(NC(=S)NC(=O)/C=C/c2ccco2)cc1	-12%	-17%	?	-3%
Cc1cc(C)c(NC(=O)C23CC4CC(C2)CC(c2ccccc2)(C4)C3)c(Cl)c1	.	-5%	.	.
O=C(O)CN1C(=O)/C(=C2\C(=O)N(Cc3ccccc3Cl)c3ccccc32)SC1=S	27µM*	7%	?	-19%
Cc1cc(SCNC(=O)c2ccccc2)nc(C(C)C)n1	24µM*	-11%	26%	-28%
COC(=O)c1c(C(=O)OC)c(-c2ccc(Cl)cc2)n2c1CS(=O)(=O)C2	4.2µM*	0%	2%	?
CCOc1cc(/C=C/C(=O)c2ccc(Cl)c(Cl)c2)ccc1O	.	6.3µM*	.	.
COc1cc(OC)c(/C=N/n2c(C3CCCCC3)n[nH]c2=S)c(OC)c1	-8%	?	3%	-14%
CCOc1cccc(CNc2ccc(O)cc2)c1OCc1ccc(Cl)cc1Cl	-6%	i	0%	50µM*
Nc1c(-c2ccccc2)c(CSc2nc3ccccc3[nH]2)nn1-c1ccc(C(=O)O)cc1	15µM*	-17%	-5%	?
